# Source: PubChem BioAssay (EPA / NIEHS)
# Inconclusive results are not listed. Activity calls are given as the source filed them. Rule for the calls: active = hit-call score of the fitted dose curve at least 0.9, where 1 is the maximum; inconclusive = response in the unintended direction; inactive = score below 0.9.
# Assays:
# Caspase-3 (Homo sapiens) = Caspase-3 (Homo sapiens) (UniProt P42574); test: NVS_ENZ_hCASP3: NovaScreen (NVS) Enzymatic Assay for human Caspase 3 (CASP3) (AID 2283139)
# How it was run: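 Single-concentration screening at 25 uM in duplicate, with concentration-response follow-up to a 50 uM maximum for chemicals passing the threshold. Caspase-3 (human, E. coli-expressed) activity was read as substrate fluorescence after 1 h, with loss of signal relative to DMSO.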
# [1] = molecular target: human Caspase 8 (CASP8), CASP8 (gene 841) (UniProt Q14790); test: NVS_ENZ_hCASP8: NovaScreen (NVS) Enzymatic Assay for human Caspase 8 (CASP8) (AID 2283146)
# How it was run: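 The primary screen tested compounds in duplicate at a single 25 uM concentration, with actives followed up in concentration series. Activity of recombinant (E. coli) protease was measured by fluorescence 1 h post-dose, as signal loss against DMSO.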
# [2] = molecular target: human Epidermal Growth Factor Receptor (EGFR), EGFR (gene 1956) (UniProt P00533); test: NVS_ENZ_hEGFR: NovaScreen (NVS) Enzymatic Assay for human Epidermal Growth Factor Receptor (EGFR) (AID 2283151)
# How it was run: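 Cell-free kinase assay, fluorescence plus electrophoretic mobility shift separating substrate and product, read 1 hour after dosing; loss of signal vs DMSO. Duplicate screen at 25 uM, then concentration-response to 50 uM.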
# [3] = molecular target: human Fibroblast Growth Factor Receptor 1 (FGFR1), FGFR1 (gene 2260) (UniProt P11362); test: NVS_ENZ_hFGFR1: NovaScreen (NVS) Enzymatic Assay for human Fibroblast Growth Factor Receptor 1 (FGFR1) (AID 2283159);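 note: hits lower the signal so potencies describe inhibitors of the kinase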
# Procedure: (§1) NVS_ENZ_hFGFR1 is a biochemical, single-readout assay that uses extracted gene-proteins in a cell-free assay. Measurements were taken 1 hour after chemical dosing in a 384-well plate.NVS_ENZ_hFGFR1 is one of one assay component(s) measured or calculated from the NVS_ENZ_hFGFR1 assay. It is designed to make measurements of enzyme activity, a form of enzyme reporter, as detected with fluorescence intensity signals by Fluorescence and electrophoretic mobility shift technology.Data from the assay component NVS_ENZ_hFGFR1 was analyzed into 1 assay endpoint. This assay endpoint, NVS_ENZ_hFGFR1, was analyzed in the positive analysis fitting direction relative to DMSO as the negative control and baseline of activity. Using a type of enzyme reporter, loss-of-signal activity can be used to understand changes in the enzymatic activity as they relate to the gene FGFR1. Furthermore, this assay endpoint can be referred to as a primary readout, because this assay has produced multiple assay endpoints where this one serves a enzymatic activity function. To generalize the intended target to other relatable targets, this assay endpoint is annotated to the kinase intended target family, where the subfamily is receptor tyrosine kinase. […]
# [4] = molecular target: Histone deacetylase 3 (Homo sapiens) (UniProt O15379); test: NVS_ENZ_hHDAC3: NovaScreen (NVS) Enzymatic Assay for human Histone Deacetylase 3 (HDAC3) (AID 2283163)
# Procedure: as §1, with “NVS_ENZ_hHDAC3” for “NVS_ENZ_hFGFR1”, “plate.NVS_ENZ_hHDAC3” for “plate.NVS_ENZ_hFGFR1”, “NVS_ENZ_hHDAC3,” for “NVS_ENZ_hFGFR1,”, “HDAC3.” for “FGFR1.”, “hydrolase” for “kinase”, “histone deacetylase.” for “receptor tyrosine kinase.”
# [5] = molecular target: human Casein Kinase 1-delta (CK1D), CSNK1D (gene 1453) (UniProt P48730); test: NVS_ENZ_hCK1D: NovaScreen (NVS) Enzymatic Assay for human Casein Kinase 1-delta (CK1D) (AID 2283148)
# How it was run: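 Recombinant human CK1-delta, cell-free; fluorescent substrate with electrophoretic mobility-shift separation of product, read 1 h after dosing. Single 25 uM duplicate screen, then concentration-response up to 50 uM; loss of signal vs DMSO.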
# [6] = molecular target: human AKT serine/threonine Kinase 2 (AKT2), AKT2 (gene 208) (UniProt P31751); test: NVS_ENZ_hAKT2: NovaScreen (NVS) Enzymatic Assay for human AKT serine/threonine Kinase 2 (AKT2) (AID 2283141)
# How it was run: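 Cell-free fluorescence/electrophoretic mobility shift readout of recombinant human AKT2 activity, 1 h after chemical dosing. Duplicate primary screen at 25 uM, then singleton concentration-response up to 50 uM; loss of signal versus DMSO baseline.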
# [7] = molecular target: human Aurora Kinase A - serine/threonine-protein Kinase 6 (AurA), AURKA (gene 6790) (UniProt O14965); test: NVS_ENZ_hAurA: NovaScreen (NVS) Enzymatic Assay for human Aurora Kinase A - serine/threonine-protein Kinase 6 (AurA) (AID 2283142)
# Procedure: as §1, with “NVS_ENZ_hAurA” for “NVS_ENZ_hFGFR1”, “plate.NVS_ENZ_hAurA” for “plate.NVS_ENZ_hFGFR1”, “NVS_ENZ_hAurA,” for “NVS_ENZ_hFGFR1,”, “AURKA.” for “FGFR1.”, “serine/threonine” for “receptor tyrosine”
# [8] = molecular target: human Ephrin type-B Receptor 2 (EphB2), EPHB2 (gene 2048) (UniProt P29323); test: NVS_ENZ_hEphB2: NovaScreen (NVS) Enzymatic Assay for human Ephrin type-B Receptor 2 (EphB2) (AID 2283156)
# How it was run: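 Compounds were first tested in duplicate at 25 uM, with hits rerun singly in concentration series up to 50 uM. Enzyme activity on fluorescent substrate was read at 1 h by mobility-shift separation, scored as signal loss relative to DMSO.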
# [9] = molecular target: human FYN Proto-Oncogene, Src family Tyrosine Kinase (Fyn), FYN (gene 2534) (UniProt P06241); test: NVS_ENZ_hFyn: NovaScreen (NVS) Enzymatic Assay for human FYN Proto-Oncogene, Src family Tyrosine Kinase (Fyn) (AID 2283161)
# How it was run: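 Cell-free kinase activity read by fluorescence after mobility-shift separation of substrate and product, 1 h post-dose. Initial single concentration 25 uM in duplicate, then concentration-response follow-up; DMSO baseline.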
# Chain of Caspase-3 (Homo sapiens) (P42574 whole entry, looked up): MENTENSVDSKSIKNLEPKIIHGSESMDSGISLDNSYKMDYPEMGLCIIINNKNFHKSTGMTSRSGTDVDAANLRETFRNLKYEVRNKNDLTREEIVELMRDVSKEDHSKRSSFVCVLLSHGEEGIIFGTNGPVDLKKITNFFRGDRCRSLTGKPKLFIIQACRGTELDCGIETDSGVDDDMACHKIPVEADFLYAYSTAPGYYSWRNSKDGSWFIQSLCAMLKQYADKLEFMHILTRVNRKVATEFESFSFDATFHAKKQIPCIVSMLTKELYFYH
# Chain of human Casein Kinase 1-delta (CK1D), CSNK1D (gene 1453) (P48730 whole entry, looked up): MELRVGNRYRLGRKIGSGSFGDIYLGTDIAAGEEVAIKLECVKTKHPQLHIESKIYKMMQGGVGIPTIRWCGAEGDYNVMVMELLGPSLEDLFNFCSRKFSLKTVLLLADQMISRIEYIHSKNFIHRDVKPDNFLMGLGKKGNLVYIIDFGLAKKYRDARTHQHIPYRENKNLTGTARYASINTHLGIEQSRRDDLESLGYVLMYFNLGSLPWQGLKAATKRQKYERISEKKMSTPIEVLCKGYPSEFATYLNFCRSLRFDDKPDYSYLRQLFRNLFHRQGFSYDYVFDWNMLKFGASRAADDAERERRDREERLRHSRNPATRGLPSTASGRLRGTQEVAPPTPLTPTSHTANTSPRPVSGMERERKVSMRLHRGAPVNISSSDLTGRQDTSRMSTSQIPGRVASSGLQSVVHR
# Chain of Histone deacetylase 3 (Homo sapiens) (O15379 whole entry, looked up): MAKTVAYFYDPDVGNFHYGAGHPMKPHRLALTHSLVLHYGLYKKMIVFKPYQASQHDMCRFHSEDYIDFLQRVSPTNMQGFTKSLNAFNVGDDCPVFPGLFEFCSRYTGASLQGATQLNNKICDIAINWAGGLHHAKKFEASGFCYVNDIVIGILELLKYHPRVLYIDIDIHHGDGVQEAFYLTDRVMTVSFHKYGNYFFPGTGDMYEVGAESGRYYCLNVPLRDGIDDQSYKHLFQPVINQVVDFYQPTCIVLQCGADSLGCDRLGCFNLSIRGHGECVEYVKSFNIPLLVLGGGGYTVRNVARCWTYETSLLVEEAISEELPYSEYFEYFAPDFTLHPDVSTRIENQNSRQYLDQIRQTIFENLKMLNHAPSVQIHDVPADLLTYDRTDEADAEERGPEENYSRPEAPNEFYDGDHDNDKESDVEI
# Chain of human Epidermal Growth Factor Receptor (EGFR), EGFR (gene 1956) (P00533 whole entry, looked up): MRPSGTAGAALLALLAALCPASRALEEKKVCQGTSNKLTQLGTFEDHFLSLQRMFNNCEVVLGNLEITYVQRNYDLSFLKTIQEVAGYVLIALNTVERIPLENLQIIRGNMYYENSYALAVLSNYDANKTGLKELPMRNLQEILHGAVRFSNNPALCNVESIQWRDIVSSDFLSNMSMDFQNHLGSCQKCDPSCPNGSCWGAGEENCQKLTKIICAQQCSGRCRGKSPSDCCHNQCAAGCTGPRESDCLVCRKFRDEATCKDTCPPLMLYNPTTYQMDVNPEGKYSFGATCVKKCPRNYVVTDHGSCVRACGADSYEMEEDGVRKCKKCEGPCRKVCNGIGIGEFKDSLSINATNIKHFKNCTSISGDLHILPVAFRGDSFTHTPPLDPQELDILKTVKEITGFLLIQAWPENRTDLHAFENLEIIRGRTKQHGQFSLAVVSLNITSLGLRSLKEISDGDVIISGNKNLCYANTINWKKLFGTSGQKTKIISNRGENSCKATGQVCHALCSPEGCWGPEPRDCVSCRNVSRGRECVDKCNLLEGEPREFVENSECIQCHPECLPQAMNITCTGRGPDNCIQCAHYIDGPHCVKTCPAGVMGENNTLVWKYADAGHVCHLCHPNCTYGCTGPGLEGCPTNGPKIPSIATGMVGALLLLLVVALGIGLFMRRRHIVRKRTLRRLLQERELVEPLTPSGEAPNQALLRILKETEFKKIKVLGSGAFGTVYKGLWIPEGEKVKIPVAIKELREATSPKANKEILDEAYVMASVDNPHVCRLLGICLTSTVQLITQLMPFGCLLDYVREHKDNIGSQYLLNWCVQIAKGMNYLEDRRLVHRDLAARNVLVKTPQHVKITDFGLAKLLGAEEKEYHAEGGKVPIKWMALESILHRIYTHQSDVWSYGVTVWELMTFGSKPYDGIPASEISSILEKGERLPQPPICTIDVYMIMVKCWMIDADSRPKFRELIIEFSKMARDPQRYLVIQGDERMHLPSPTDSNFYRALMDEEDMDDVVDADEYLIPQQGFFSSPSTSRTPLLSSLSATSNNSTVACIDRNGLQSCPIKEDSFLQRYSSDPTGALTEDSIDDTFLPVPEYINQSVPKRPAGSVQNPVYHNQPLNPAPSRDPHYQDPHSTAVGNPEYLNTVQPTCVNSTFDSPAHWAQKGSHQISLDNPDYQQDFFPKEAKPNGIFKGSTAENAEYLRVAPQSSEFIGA
# Chain of human AKT serine/threonine Kinase 2 (AKT2), AKT2 (gene 208) (P31751 whole entry, looked up): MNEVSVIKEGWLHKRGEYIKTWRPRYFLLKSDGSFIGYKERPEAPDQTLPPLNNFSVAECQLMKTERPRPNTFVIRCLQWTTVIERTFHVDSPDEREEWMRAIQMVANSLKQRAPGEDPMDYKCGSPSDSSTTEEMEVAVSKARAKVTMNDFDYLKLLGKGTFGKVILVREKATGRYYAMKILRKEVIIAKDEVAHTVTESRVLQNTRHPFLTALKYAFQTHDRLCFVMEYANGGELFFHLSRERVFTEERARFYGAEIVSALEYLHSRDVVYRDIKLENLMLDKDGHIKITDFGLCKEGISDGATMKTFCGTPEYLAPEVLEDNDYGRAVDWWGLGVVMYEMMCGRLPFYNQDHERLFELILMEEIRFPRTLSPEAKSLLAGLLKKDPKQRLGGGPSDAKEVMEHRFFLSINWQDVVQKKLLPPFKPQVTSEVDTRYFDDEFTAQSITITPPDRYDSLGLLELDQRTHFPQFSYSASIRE
# Chain of human Caspase 8 (CASP8), CASP8 (gene 841) (Q14790 whole entry, looked up): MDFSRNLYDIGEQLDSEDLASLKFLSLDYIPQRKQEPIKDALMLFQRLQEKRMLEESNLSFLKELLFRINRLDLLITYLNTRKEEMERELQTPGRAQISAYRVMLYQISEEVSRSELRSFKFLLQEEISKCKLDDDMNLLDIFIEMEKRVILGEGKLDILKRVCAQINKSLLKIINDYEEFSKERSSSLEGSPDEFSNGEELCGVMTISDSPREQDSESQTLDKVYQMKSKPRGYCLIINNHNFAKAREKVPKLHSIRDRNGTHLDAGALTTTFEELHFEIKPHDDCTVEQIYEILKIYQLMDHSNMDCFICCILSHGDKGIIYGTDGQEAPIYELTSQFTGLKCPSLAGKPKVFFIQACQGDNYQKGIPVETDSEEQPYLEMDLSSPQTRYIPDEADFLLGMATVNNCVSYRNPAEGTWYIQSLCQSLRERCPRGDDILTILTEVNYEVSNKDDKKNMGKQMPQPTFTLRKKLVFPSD
# Chain of human Ephrin type-B Receptor 2 (EphB2), EPHB2 (gene 2048) (P29323 whole entry, looked up): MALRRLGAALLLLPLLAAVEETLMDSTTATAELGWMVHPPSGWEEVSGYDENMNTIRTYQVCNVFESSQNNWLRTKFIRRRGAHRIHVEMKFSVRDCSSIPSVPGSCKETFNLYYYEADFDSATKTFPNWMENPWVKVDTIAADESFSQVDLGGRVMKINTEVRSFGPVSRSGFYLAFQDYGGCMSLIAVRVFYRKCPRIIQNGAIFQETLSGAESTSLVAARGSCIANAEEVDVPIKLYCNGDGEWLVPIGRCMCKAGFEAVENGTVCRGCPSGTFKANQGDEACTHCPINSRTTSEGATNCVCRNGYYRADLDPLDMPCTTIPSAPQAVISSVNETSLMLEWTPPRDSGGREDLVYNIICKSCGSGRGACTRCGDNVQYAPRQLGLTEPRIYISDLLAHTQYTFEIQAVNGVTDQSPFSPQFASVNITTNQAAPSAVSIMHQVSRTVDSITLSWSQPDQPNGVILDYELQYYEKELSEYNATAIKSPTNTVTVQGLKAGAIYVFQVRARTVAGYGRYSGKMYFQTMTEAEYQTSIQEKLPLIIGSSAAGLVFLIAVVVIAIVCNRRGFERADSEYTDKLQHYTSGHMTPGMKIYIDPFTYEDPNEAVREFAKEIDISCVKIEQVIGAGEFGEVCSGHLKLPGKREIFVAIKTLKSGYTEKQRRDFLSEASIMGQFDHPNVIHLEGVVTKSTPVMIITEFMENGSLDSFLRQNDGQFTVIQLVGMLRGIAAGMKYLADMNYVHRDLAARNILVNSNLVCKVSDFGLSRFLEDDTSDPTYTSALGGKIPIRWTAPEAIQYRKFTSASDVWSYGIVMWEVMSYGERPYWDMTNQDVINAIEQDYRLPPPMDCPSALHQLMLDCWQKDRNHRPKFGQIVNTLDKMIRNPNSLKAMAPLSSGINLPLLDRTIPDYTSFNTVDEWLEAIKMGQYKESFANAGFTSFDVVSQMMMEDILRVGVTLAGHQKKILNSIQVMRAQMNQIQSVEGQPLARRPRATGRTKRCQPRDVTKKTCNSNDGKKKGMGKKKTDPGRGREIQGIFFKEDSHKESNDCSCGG
# Chain of human Aurora Kinase A - serine/threonine-protein Kinase 6 (AurA), AURKA (gene 6790) (O14965 whole entry, looked up): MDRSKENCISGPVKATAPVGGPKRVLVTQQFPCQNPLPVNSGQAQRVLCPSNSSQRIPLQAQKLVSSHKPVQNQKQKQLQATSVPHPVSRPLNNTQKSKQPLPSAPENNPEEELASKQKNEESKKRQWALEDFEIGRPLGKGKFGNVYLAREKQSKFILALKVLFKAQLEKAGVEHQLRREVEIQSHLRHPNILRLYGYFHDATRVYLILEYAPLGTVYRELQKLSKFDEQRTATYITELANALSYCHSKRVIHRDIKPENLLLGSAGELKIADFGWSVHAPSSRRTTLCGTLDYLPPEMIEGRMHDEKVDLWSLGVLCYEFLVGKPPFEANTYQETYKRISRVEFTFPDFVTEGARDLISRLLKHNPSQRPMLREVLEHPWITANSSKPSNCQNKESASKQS
smiles,measurement,setting,value
CC(=O)[O][Hg][c]1ccccc1,AC50,Caspase-3 (Homo sapiens),25 µM (active)
same,AC50,[1],8.22 µM (active)
same,AC50,[2],9.71 µM (active)
same,AC50,[3],33.4 µM (active)
same,AC50,[4],9.74 µM (active)
O=[N+]([O-])c1ccc(O)c([N+](=O)[O-])c1,outcome,Caspase-3 (Homo sapiens),inactive
same,outcome,[5],inactive
same,outcome,[4],inactive
CC(C)(OO)c1ccccc1,outcome,[6],inactive
ClC1(Cl)C2(Cl)C3(Cl)C4(Cl)C(Cl)(Cl)C5(Cl)C3(Cl)C1(Cl)C5(Cl)C24Cl (stereo unspecified),outcome,[6],inactive
same,outcome,[2],inactive
O=C1C2(Cl)C3(Cl)C4(Cl)C(Cl)(Cl)C5(Cl)C3(Cl)C1(Cl)C5(Cl)C24Cl (stereo unspecified),outcome,[7],inactive
O=c1[nH]c(=O)[nH]c(=O)[nH]1,outcome,[1],inactive
CCCCCCCCc1ccc(O)cc1,outcome,[5],inactive
O=C(O)C(Cl)(Cl)Cl,outcome,[8],inactive
NC(=O)O,outcome,[9],inactive
